Records with an inconclusive call do not appear. The source made the active and inactive calls. Rule for the calls, unless noted: active = hit-call score of the fitted dose curve at least 0.9, where 1 is the maximum; inactive = score below 0.9. Peptide text beside a SMILES is read from it.
molecular target: Ratio of Nucleoli Translocation and Cytoplasm, AR (gene 367) (UniProt P10275); experiment: UPITT_HCI_U2OS_AR_TIF2_Nucleoli_Cytoplasm_Ratio_Agonist: University of Pittsburgh U2OS Androgen Receptor-Transcriptional Intermediary Factor 2 (AR-TIF2) Agonism High Content Imaging Assay for Ratio of Nucleoli Translocation and Cytoplasm (AID 2284000; active = hit-call score of the fitted dose curve at least 0.9, where 1 is the maximum;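 note: hits raise the red nucleolar to cytoplasm ratio above vehicle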)
Summary of the method: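 Read-out first: nucleolar-to-cytoplasm ratio of red (AR-RFP) signal, quantified by high-content imaging in U2OS cells co-expressing TIF2-GFP. Activity is scored as signal increase over DMSO. Single-point screening used 20 uM final (0.2% DMSO).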

Ratio of Nucleoli Translocation and Cytoplasm, AR (gene 367), sequence (P10275 whole entry, looked up): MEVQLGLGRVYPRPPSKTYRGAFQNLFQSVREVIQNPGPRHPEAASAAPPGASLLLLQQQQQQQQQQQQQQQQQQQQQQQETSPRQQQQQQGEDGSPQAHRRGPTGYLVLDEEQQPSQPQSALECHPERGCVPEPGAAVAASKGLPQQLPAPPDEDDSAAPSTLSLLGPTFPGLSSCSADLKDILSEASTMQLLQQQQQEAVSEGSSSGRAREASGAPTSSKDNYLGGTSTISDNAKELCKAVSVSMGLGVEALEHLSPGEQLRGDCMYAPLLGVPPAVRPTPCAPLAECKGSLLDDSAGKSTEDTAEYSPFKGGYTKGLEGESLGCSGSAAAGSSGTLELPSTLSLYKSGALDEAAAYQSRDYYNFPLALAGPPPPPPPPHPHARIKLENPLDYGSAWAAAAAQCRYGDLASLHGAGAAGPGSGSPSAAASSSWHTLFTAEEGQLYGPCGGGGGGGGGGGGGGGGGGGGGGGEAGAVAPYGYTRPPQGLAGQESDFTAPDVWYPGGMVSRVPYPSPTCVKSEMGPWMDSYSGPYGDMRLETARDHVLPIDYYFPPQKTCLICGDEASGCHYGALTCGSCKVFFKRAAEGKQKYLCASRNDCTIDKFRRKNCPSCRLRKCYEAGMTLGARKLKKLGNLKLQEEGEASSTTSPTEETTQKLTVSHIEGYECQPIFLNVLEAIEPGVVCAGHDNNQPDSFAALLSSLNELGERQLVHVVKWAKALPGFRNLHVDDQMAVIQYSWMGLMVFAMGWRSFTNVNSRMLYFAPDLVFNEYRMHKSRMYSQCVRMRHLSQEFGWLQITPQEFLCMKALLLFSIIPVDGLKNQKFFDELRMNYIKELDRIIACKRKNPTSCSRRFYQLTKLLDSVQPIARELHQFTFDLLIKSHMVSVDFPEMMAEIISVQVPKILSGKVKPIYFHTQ

| Structure (SMILES) | outcome |
| --- | --- |
| CC(=O)OC1CCCCC1C(C)(C)C (configuration not stated) | inactive |
| c1ccc2c(c1)[nH]c1ccccc12 | inactive |
| CCC(C)c1ccccc1 (configuration not stated) | inactive |
| CCCCCCCCCCCCCC(=O)OC(C)C | inactive |
| CC(=O)OCc1ccccc1 | inactive |
| Cc1ccc(C)c(OCCCC(C)(C)C(=O)O)c1 | inactive |
| C=C1C[C@H]2[C@@H]3C=C(C)C4=CC(=O)CC[C@]4(C)[C@H]3CC[C@]2(C)[C@@]1(OC(C)=O)C(C)=O | inactive |
| N#Cc1ccc(C(c2ccc(C#N)cc2)n2cncn2)cc1 | inactive |
| CCCCCCCCCC(C)=O | inactive |
| CN(C)Cc1cc(CN(C)C)c(O)c(CN(C)C)c1 | inactive |
| CCCCC(CC)COC(=O)/C=C/c1ccc(OC)cc1 (configuration not stated) | inactive |
| Oc1ccc(-c2ccccc2)c(Cl)c1 | inactive |
| CCCCCC[C@@H](O)C/C=C\CCCCCCCC(=O)OCC(O)CO (some centres not stated) | inactive |

test system: not listed separately; experiment: CCTE_Shafer_MEA_acute_spike_number: CCTE's Neural Acute Assay for Total Number of Spikes, Shafer Lab (AID 2284008)
Summary of the method: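 Using an adaptive detector set to 8x rms noise, spikes were counted in 40-min windows before and after compound addition (0.03-40 uM) to rat cortical networks at 37 C; the well-level change from baseline was analysed relative to DMSO.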

| Structure (SMILES) | outcome |
| --- | --- |
| Nc1nc(N)nc(-c2ccccc2)n1 | inactive |
| CCCCCCCCCCCC(=O)N(C)CC(=O)O | inactive |
| CC(C)C(=O)OCCc1ccccc1 | inactive |
| COC(=O)[C@H](Cc1ccccc1)NC(=O)[C@@H](N)CC(=O)O (H-Asp-Phe-OMe) | inactive |

test system: not listed separately; experiment: CCTE_Shafer_MEA_acute_firing_rate_mean: CCTE's Neural Acute Assay for Mean Firing Rate, Shafer Lab (AID 2284009);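 note: analyzed for loss of signal so actives lower firing rate relative to DMSO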
Summary of the method: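 Percent change in well-mean firing rate was derived from extracellular spikes detected at 8x rms noise (300-5000 Hz band-pass) before and after a 40-min compound exposure. Cultures were primary rat cortical neurons, tested at 0.03-40 uM.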

| Structure (SMILES) | outcome |
| --- | --- |
| Nc1nc(N)nc(-c2ccccc2)n1 | inactive |
| CCCCCCCCCCCC(=O)N(C)CC(=O)O | inactive |
| CC(C)C(=O)OCCc1ccccc1 | inactive |
| COC(=O)[C@H](Cc1ccccc1)NC(=O)[C@@H](N)CC(=O)O (H-Asp-Phe-OMe) | inactive |

test system: not listed separately; experiment: CCTE_Harrill_HTTr_Viability_MCF7: CCTE's 6-hour Cell Viability Assessment for the High-Throughput Transcriptomics (HTTr) Platform, in MCF-7 cells cultured in DMEM + 10% fetal bovine serum, Harrill Lab (AID 2284010)
Summary of the method: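 Viability measured through PI dye exclusion by high-content imaging at 6 h post-dosing.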

| Structure (SMILES) | outcome |
| --- | --- |
| CC(=O)OC1CCCCC1C(C)(C)C (configuration not stated) | inactive |
| c1ccc2c(c1)[nH]c1ccccc12 | inactive |
| COc1ccc(C(=O)c2ccccc2)c(O)c1 | inactive |
| COc1ccc(-c2coc3cc(O)cc(O)c3c2=O)cc1 | inactive |
| N#Cc1ccc(C2CCCc3cncn32)cc1 (configuration not stated) | inactive |
| CCC(C)c1ccccc1 (configuration not stated) | inactive |
| CCCCCCCCCCCCCC(=O)OC(C)C | inactive |
| CCCCC/C=C\C/C=C\CCCCCCCC(=O)O | inactive |
| COc1cc(O)c(C(=O)c2ccccc2)cc1S(=O)(=O)O | inactive |
| O=C(O)c1ccc2c(c1)C(=O)OC2=O | inactive |
| CC(=O)OCc1ccccc1 | inactive |
| Cc1ccc(C)c(OCCCC(C)(C)C(=O)O)c1 | inactive |
| C=C1C[C@H]2[C@@H]3C=C(C)C4=CC(=O)CC[C@]4(C)[C@H]3CC[C@]2(C)[C@@]1(OC(C)=O)C(C)=O | inactive |
| Oc1ccc(/C=C/c2cc(O)cc(O)c2)cc1 | inactive |
| N#Cc1ccc(C(c2ccc(C#N)cc2)n2cncn2)cc1 | inactive |
| CCCCC1C(=O)N(c2ccccc2)N(c2ccccc2)C1=O | inactive |
| Oc1ccc(-c2ccccc2)c(Cl)c1 | inactive |

test system: not listed separately; experiment: CCTE_Harrill_HTTr_Apoptosis_MCF7: CCTE's 6-hour Apoptosis Assessment for the High-Throughput Transcriptomics (HTTr) Platform, in MCF-7 cells cultured in DMEM + 10% fetal bovine serum, Harrill Lab (AID 2284011)
Summary of the method: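 Apoptosis in MCF-7 cells grown in DMEM with 10% fetal bovine serum was scored after a six hour exposure by high content imaging of caspase-3/7 activation (CellEvent Caspase 3/7 Green), with DMSO serving as negative control and baseline.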

| Structure (SMILES) | outcome |
| --- | --- |
| COc1ccc(-c2coc3cc(O)cc(O)c3c2=O)cc1 | inactive |
| CCC(C)c1ccccc1 (configuration not stated) | inactive |
| CCCCC/C=C\C/C=C\CCCCCCCC(=O)O | inactive |
| COc1cc(O)c(C(=O)c2ccccc2)cc1S(=O)(=O)O | inactive |
| O=C(O)c1ccc2c(c1)C(=O)OC2=O | inactive |
| Cc1ccc(C)c(OCCCC(C)(C)C(=O)O)c1 | inactive |
| C=C1C[C@H]2[C@@H]3C=C(C)C4=CC(=O)CC[C@]4(C)[C@H]3CC[C@]2(C)[C@@]1(OC(C)=O)C(C)=O | inactive |
| N#Cc1ccc(C(c2ccc(C#N)cc2)n2cncn2)cc1 | inactive |
| Oc1ccc(-c2ccccc2)c(Cl)c1 | inactive |

From PubChem BioAssay (EPA / NIEHS)
